# From PMC7862700, “An all-to-all approach to the identification of sequence-specific readers for epigenetic DNA modifications on cytosine”
# Assays:
# Experiment in all cases: DAPPL (digital affinity profiling via proximity ligation, sequencing); 10 mM Tris-HCl pH 7.5, 50 mM NaCl, 1 mM DTT, 4% glycerol, room temperature, 30 min; GST-TFs on glutathione beads, 16-mer random dsDNA library, 0.1% formaldehyde crosslink after washing; high values mean tight binding
# Details in all cases: protein: recombinant; tags: N-terminal GST; dsDNA, one strand shown
# ELK1 = target: T1, ELK1 (Homo sapiens, UniProt P19419 1-428)
# T1 sequence: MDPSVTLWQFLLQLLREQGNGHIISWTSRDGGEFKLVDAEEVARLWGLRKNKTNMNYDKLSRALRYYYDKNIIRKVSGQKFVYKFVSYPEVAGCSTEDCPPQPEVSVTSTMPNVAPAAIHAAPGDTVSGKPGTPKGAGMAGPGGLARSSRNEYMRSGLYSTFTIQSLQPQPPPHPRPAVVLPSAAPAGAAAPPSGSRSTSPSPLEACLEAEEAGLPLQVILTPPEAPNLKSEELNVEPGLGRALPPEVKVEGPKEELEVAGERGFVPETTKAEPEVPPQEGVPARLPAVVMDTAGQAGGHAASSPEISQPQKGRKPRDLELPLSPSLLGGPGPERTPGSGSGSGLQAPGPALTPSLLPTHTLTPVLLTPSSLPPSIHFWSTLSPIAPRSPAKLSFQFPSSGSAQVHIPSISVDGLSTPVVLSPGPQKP
# In short: (§1)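 Yeast served to express human transcription factors as GST fusions, which were then captured on glutathione beads and labelled with DNA barcodes. Pooled with a tag-only sample, they were incubated with 200 nmole of a 16-mer random double-stranded DNA library for 30 min at room temperature in Tris/NaCl/DTT/glycerol buffer, washed, crosslinked with 0.1% formaldehyde, ligated by proximity, amplified by PCR and sequenced. Dividing each hexamer's read frequency for a factor by its frequency for the tag-only sample gives the binding signal.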
# GABPA = target: T2, GABPA (Homo sapiens, UniProt Q06546 1-454)
# T2 sequence: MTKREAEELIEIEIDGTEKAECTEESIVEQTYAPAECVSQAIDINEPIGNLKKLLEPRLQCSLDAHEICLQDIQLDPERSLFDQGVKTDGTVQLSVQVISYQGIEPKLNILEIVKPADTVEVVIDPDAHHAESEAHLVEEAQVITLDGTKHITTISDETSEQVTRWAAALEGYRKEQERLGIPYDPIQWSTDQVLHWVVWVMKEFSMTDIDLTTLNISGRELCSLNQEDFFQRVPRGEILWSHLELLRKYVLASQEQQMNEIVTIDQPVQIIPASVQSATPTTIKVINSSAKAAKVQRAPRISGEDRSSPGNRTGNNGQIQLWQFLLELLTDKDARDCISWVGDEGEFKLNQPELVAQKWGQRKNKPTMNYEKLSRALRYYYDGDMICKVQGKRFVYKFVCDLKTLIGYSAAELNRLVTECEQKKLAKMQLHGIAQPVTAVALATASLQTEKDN
# In short: as §1
# ELF1 = ELF1 (Homo sapiens, UniProt P32519 1-619)
# Sequence of ELF1 (P32519 whole entry): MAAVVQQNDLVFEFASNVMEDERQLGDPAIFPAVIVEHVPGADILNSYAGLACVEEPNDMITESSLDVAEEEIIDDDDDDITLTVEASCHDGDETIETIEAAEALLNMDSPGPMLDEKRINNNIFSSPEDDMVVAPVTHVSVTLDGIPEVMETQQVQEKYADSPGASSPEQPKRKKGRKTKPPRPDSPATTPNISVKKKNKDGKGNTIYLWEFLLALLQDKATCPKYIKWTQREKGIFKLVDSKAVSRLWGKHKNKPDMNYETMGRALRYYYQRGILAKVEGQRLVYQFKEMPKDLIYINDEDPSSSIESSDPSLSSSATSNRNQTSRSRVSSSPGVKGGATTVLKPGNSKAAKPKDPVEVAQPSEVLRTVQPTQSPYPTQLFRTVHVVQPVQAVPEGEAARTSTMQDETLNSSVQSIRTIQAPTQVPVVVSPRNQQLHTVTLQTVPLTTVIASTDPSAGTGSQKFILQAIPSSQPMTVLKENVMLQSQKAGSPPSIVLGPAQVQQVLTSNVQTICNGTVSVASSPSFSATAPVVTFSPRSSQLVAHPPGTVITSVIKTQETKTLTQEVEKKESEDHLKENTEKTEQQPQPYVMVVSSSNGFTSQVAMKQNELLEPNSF
# In short: as §1
# EHF = target: T3, EHF (Homo sapiens, UniProt Q9NZC4 1-300)
# T3 sequence: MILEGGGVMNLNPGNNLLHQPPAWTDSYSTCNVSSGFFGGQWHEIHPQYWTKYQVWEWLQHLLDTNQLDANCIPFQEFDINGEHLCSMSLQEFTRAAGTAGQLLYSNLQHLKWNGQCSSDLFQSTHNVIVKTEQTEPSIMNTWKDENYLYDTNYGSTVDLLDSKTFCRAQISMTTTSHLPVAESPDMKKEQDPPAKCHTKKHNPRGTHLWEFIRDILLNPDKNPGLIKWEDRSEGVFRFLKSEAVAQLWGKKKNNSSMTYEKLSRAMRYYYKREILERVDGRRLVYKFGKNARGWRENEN
# In short: as §1
# SPIB = SPIB (Homo sapiens, UniProt Q01892 1-262)
# Sequence of SPIB (Q01892 whole entry): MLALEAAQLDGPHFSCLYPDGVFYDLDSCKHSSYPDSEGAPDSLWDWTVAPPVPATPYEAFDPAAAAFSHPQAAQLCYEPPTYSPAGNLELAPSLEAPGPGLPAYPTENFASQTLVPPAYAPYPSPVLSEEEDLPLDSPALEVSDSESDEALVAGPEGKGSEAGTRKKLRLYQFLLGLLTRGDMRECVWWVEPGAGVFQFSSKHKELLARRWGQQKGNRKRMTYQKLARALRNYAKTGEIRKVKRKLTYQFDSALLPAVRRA
# In short: as §1
# FEV = target: T4, FEV (Homo sapiens, UniProt Q99581 1-238)
# T4 sequence: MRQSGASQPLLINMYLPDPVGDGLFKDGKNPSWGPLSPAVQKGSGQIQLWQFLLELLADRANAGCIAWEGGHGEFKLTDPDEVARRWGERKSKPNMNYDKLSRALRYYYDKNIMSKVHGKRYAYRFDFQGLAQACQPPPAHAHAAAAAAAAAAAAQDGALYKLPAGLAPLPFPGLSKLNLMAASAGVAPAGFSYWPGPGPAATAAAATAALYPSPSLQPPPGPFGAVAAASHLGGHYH
# In short: as §1
# ETV5 = ETV5 (Homo sapiens, UniProt P41161 1-510)
# Sequence of ETV5 (P41161 whole entry): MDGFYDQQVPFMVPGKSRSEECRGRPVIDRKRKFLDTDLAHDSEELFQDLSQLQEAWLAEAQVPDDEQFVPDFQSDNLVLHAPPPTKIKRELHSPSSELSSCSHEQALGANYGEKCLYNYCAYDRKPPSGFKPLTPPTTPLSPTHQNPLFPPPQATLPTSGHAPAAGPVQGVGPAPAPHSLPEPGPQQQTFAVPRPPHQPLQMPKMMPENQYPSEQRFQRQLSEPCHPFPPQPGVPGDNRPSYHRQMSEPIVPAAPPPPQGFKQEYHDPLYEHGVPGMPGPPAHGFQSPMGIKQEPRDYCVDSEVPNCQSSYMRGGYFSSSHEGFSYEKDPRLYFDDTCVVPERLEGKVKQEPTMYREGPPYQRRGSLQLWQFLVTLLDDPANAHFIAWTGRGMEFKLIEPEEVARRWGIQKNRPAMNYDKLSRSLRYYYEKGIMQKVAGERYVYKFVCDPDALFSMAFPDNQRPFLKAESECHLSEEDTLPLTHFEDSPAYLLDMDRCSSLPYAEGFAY
# In short: as §1
# ELF4 = ELF4 (Homo sapiens, UniProt Q99607 1-663)
# Sequence of ELF4 (Q99607 whole entry): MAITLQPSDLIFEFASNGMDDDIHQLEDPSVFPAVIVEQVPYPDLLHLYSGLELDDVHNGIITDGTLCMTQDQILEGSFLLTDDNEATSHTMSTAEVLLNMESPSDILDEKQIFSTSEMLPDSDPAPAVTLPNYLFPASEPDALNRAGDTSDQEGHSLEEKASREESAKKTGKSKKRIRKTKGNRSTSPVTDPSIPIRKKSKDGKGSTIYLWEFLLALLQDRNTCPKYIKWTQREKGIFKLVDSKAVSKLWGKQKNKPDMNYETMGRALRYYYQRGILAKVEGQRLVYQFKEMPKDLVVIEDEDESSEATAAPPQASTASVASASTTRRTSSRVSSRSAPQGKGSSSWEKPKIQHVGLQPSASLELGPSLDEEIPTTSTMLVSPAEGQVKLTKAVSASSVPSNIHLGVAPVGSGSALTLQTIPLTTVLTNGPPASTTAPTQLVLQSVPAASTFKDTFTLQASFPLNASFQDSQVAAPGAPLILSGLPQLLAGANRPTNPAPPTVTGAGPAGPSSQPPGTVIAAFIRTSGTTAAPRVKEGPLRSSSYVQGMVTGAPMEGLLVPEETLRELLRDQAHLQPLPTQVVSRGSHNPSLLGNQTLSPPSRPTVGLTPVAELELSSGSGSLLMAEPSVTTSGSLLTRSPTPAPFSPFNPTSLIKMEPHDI
# In short: as §1
# ELK4 = target: T5, ELK4 (Homo sapiens, UniProt P28324-2 1-405)
# T5 sequence: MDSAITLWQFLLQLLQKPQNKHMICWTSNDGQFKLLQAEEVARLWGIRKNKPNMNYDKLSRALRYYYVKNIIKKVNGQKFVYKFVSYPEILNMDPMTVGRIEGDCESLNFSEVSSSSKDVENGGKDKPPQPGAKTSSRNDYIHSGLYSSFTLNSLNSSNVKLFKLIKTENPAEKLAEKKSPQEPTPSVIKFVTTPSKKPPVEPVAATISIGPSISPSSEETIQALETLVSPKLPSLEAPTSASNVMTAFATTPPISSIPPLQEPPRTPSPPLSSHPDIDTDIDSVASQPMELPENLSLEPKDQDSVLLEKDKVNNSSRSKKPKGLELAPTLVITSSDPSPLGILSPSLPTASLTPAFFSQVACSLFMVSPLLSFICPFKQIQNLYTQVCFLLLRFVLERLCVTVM
# In short: as §1
# ETV2 = target: T6, ETV2 (Homo sapiens, UniProt O00321 1-342)
# T6 sequence: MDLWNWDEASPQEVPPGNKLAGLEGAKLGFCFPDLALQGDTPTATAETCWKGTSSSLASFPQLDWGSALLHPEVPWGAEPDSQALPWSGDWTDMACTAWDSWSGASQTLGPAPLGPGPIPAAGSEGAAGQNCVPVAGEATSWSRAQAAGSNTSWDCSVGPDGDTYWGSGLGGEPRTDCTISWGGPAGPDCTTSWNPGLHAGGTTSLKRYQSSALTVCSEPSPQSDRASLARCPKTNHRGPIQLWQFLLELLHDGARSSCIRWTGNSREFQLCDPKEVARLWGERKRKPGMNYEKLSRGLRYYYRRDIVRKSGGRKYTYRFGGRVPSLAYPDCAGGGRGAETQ
# In short: as §1
# ERF = target: T7, ERF (Homo sapiens, UniProt P50548 1-548)
# T7 sequence: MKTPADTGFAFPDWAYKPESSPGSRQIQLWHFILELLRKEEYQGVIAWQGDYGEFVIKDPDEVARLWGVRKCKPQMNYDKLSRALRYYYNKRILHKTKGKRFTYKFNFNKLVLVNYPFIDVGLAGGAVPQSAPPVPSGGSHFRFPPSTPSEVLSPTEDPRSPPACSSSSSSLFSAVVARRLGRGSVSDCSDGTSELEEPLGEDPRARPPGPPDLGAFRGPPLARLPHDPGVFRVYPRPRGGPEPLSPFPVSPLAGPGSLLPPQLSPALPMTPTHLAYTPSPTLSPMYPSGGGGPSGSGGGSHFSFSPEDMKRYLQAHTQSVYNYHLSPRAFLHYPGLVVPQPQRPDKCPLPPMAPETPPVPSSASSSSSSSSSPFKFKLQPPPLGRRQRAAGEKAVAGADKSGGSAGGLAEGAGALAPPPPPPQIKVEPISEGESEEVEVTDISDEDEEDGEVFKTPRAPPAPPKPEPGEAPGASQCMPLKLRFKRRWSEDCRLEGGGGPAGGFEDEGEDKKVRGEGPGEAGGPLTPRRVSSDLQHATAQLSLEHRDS
# In short: as §1
# SPDEF = target: T8, SPDEF (Homo sapiens, UniProt O95238 1-335)
# T8 sequence: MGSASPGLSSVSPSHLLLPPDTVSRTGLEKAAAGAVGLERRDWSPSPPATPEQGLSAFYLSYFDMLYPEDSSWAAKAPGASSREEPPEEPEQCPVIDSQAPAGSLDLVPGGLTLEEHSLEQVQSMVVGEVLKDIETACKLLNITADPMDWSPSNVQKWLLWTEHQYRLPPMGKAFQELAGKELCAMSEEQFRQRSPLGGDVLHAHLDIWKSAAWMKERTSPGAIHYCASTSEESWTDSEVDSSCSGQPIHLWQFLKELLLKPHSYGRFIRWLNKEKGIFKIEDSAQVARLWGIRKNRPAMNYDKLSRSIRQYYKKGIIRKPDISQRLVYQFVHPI
# In short: as §1
# ETV3 = target: T9, ETV3 (Homo sapiens, UniProt P41162-2 1-143)
# T9 sequence: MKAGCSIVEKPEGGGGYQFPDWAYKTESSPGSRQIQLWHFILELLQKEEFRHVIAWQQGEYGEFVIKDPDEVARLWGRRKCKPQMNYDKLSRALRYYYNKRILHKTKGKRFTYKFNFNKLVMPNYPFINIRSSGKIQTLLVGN
# In short: as §1
# ETV6 = ETV6 (Homo sapiens, UniProt P41212 1-452)
# Sequence of ETV6 (P41212 whole entry): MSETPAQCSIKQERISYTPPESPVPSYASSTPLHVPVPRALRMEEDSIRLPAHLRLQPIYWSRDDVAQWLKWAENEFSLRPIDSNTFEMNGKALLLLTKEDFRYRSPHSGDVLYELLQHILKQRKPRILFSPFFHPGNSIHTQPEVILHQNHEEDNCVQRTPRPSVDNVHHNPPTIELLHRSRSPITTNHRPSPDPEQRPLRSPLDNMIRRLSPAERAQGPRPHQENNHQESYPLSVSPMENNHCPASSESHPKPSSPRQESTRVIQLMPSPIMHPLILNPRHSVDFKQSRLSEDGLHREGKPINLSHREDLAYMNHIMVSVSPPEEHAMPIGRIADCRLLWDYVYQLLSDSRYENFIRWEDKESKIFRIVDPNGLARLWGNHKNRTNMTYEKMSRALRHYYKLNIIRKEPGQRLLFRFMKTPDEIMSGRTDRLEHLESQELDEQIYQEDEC
# In short: as §1
sequence,measurement,setting,value
ACCAAA,binding signal,ELK1,"1.05 fold enrichment (6-mer frequency, TF over GST control)"
same,binding signal,GABPA,"1.01 fold enrichment (6-mer frequency, TF over GST control)"
same,binding signal,ELF1,"1.04 fold enrichment (6-mer frequency, TF over GST control)"
same,binding signal,EHF,"1.07 fold enrichment (6-mer frequency, TF over GST control)"
same,binding signal,SPIB,"1.03 fold enrichment (6-mer frequency, TF over GST control)"
same,binding signal,FEV,"1.07 fold enrichment (6-mer frequency, TF over GST control)"
same,binding signal,ETV5,"1.03 fold enrichment (6-mer frequency, TF over GST control)"
same,binding signal,ELF4,"1.1 fold enrichment (6-mer frequency, TF over GST control)"
same,binding signal,ELK4,"1.02 fold enrichment (6-mer frequency, TF over GST control)"
same,binding signal,ETV2,"1.14 fold enrichment (6-mer frequency, TF over GST control)"
same,binding signal,ERF,"1.03 fold enrichment (6-mer frequency, TF over GST control)"
same,binding signal,SPDEF,"1.04 fold enrichment (6-mer frequency, TF over GST control)"
same,binding signal,ETV3,"1.02 fold enrichment (6-mer frequency, TF over GST control)"
same,binding signal,ETV6,"1.03 fold enrichment (6-mer frequency, TF over GST control)"
